Measurements published in the supplement of paper PMC6555819.

What was measured:
Test in all cases: PBM binding z-score (relative to random genomic background probes); higher = stronger binding; sequences stand for … in GC…GCGATTGACAGCGTAGAATGAAGG
[1] = system: PPARg:RXRa DBDmut IVT, anti-RXR (DBD mutation: RXRa K156A/R161A, NR concentration 270 nM, RXRa partner concentration 90 nM)
In short: (§1)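 On custom Agilent 4×180K arrays, double-stranded probes with 34-nt variable regions carried direct-repeat seeds, single-nucleotide variants, half-site ablations or random human genomic background. Ligand-free nuclear receptor dimers were applied for 1 h, and binding was read with antibodies against each partner (one per run). Binding z-scores come from regression-normalized fluorescence, with the random background probes as reference.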

[2] = system: PPARg:RXRa IVT, anti-PPARg (NR concentration 270 nM, RXRa partner concentration 90 nM)
In short: as §1

[3] = system: PPARg DBDmut:RXRa IVT, anti-PPARg (DBD mutation: PPARg1 K132A/R137A, NR concentration 270 nM, RXRa partner concentration 90 nM)
In short: as §1

[4] = system: PPARg DBDmut IVT, anti-PPARg (DBD mutation: PPARg1 K132A/R137A, NR concentration 270 nM)
In short: as §1

[5] = system: PPARg homodimer (NR concentration 180 nM)
In short: as §1

[6] = system: PXR:RXRa (NR concentration 270 nM, RXRa partner concentration 90 nM)
In short: as §1

[7] = system: PXR homodimer (NR concentration 270 nM)
In short: as §1

[8] = system: RARa:RXR (NR concentration 270 nM, RXRa partner concentration 90 nM)
In short: as §1

[9] = system: RARa homodimer (NR concentration 270 nM)
In short: as §1

[10] = system: RARb:RXRa (NR concentration 270 nM, RXRa partner concentration 90 nM)
In short: as §1

[11] = system: RARb homodimer (NR concentration 270 nM)
In short: as §1

[12] = system: RARg:RXRa (NR concentration 270 nM, RXRa partner concentration 90 nM)
In short: as §1

[13] = system: RARg homodimer (NR concentration 270 nM)
In short: as §1

[14] = system: RXRa DBDmut IVT, anti-RXR (DBD mutation: RXRa K156A/R161A, NR concentration 90 nM)
In short: as §1

[15] = system: RXRa homodimer (NR concentration 180 nM)
In short: as §1

[16] = system: THRa:RXRa (NR concentration 90 nM, RXRa partner concentration 90 nM)
In short: as §1

[17] = system: THRa homodimer (NR concentration 90 nM)
In short: as §1

[18] = system: VDR:RXRa (NR concentration 270 nM, RXRa partner concentration 90 nM)
In short: as §1

[19] = system: VDR homodimer (NR concentration 270 nM)
In short: as §1

Sequence	PBM binding z-score [1]	PBM binding z-score [2]	PBM binding z-score [3]	PBM binding z-score [4]	PBM binding z-score [5]	PBM binding z-score [6]	PBM binding z-score [7]	PBM binding z-score [8]	PBM binding z-score [9]	PBM binding z-score [10]	PBM binding z-score [11]	PBM binding z-score [12]	PBM binding z-score [13]	PBM binding z-score [14]	PBM binding z-score [15]	PBM binding z-score [16]	PBM binding z-score [17]	PBM binding z-score [18]	PBM binding z-score [19]
ACAGGCAGGTGATGAAGGTAACTCAGGCTATCAT	0.0324	0.0841	0.243	-0.423	-0.139	-0.235	0.0904	-0.0555	0.0189	0.121	0.415	-0.159	0.118	-0.414	0.0459	0.973	0.276	-0.0607	-0.29
AGAACGAGGGCAATGAGTTGACAGCACGGGTGGC	3.68	2.54	0.168	0.4	-0.106	1.19	2.68	0.713	-0.225	2.12	1.2	1.33	1.73	1.54	1.02	1.19	-0.211	5.03	2.89
TCATATAGGTAAACTGGTGAAAGTCCGTAAGTTA	3.83	2.69	1.43	1.35	0.515	0.463	0.739	0.446	1.61	0.361	0.366	0.0786	-0.0648	1.19	0.361	0.34	0.281	0.597	0.358
TAGCCTAGGTCATGCGGGCCAGGATAGTGTCGGC	1.52	3	-0.00181	-0.781	0.191	1.29	-0.269	1.89	-0.855	3.74	3.1	3.77	4.7	0.23	2.94	3.06	0.933	2.76	0.706
CCTTACGGGTCACTCCAGATTATAGCATCGGAGT	2.52	3.47	0.108	0.192	1.74	2.59	0.423	2.96	0.564	3.75	2.58	4.16	3.98	1.28	3.98	2.65	0.098	2.72	1.39
CAAACTAGGTCACGAAACGTCAAAGTCGAATGAC	8.38	9.02	2.1	1.7	2	1.76	0.0967	2.91	0.992	4.36	3.21	4.59	5.27	1.07	3.8	3.28	1.52	2.2	0.534
ACGTACGGGTCAACGAGGTTATAGCACGCGTATA	1.33	2.92	0.48	0.418	1.72	5.2	2.83	5.19	0.777	4.28	3.58	5.69	5.07	2.07	6.3	4	0.75	7.49	3.93
CGTCCATGGTCAAGGTCAGTGAAAGAGACTCGAA	0.484	1.54	-0.688	-0.778	1.17	1.78	0.42	2.23	0.236	3.59	3.21	3.15	3.78	0.79	2.4	2.84	1.79	1.51	1.02
TAGCCTAGGTCATGGTCCAGTATACCACGCGAAC	2	3.39	0.0262	-0.185	0.886	1.64	-0.02	2.35	-0.386	3.78	3.04	3.96	4.28	0.681	3.51	3.39	1.75	2.14	0.777
CCTTACGGGTCACTGACAGGTTATAGGATTTGGA	3.61	3.81	0.353	-0.0191	2.26	3.57	0.377	4.38	0.591	4.08	3.52	5.89	4.77	1.67	5.17	2.96	0.251	3.77	1.28
CGAACTAGGTCATTGACAGGACAGTTAATAGTAA	8.43	8.43	3.82	2.93	2	1.68	0.386	2.32	0.822	3.6	2.42	4.65	4.41	2.52	2.86	2.77	0.893	2.16	1.27
ATATGTAGGTTACATCTGGGTCATTCAGGCTATG	7.49	7.53	2.55	1.93	1.95	2.11	1.05	2.38	0.399	2.18	3.02	3.33	2.31	0.961	2.38	3.17	1.31	3.04	1.8
GCGACTGGGGCATCAGCAGGTTCCCATAACTTAA	3.91	2.88	-0.996	-0.982	-0.276	-0.549	-0.571	-0.272	-0.565	0.421	0.194	-0.00118	-0.0802	-0.281	-0.0306	-0.0535	-0.272	-0.515	-0.434
GATCCAGGGTCAAGGCCAGAGTACGCGTATTGAT	2.29	3.75	0.299	0.301	2.21	4.33	0.0901	5.29	0.437	4.49	3.61	5.58	5.08	2.45	6.11	3.65	1.11	4.58	2.04
AGTCACAGTTCATCTAGGTAACGTAAGATATGCT	0.901	2.75	1.15	1.19	0.64	2.32	1.87	1.44	0.582	2.74	1.67	2.47	2.66	3.33	2.05	2.13	0.362	3.05	3.1
